# Rows were chosen to be rich in hits. Some 2.5% of all compounds tested hit in one or more screens of this group.
# TMEM16A inh – mouse TMEM16A channel inhibition, primary screen; HEK293 TMEM16A/YFP iodide influx fluorescence, ionomycin; hit rate 1.2% among 310,000; normalized B-score (activity score, 25-100; higher = stronger inhibition) at 10 µM;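 active = ratio plate-corrected score three or more library SD toward inhibition, starting fluorescence score within five deviations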;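 also: score derived from kinetic fluorescence span divided by baseline fluorescence per well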
# Target sequence (Q8BHY3 whole entry, looked up): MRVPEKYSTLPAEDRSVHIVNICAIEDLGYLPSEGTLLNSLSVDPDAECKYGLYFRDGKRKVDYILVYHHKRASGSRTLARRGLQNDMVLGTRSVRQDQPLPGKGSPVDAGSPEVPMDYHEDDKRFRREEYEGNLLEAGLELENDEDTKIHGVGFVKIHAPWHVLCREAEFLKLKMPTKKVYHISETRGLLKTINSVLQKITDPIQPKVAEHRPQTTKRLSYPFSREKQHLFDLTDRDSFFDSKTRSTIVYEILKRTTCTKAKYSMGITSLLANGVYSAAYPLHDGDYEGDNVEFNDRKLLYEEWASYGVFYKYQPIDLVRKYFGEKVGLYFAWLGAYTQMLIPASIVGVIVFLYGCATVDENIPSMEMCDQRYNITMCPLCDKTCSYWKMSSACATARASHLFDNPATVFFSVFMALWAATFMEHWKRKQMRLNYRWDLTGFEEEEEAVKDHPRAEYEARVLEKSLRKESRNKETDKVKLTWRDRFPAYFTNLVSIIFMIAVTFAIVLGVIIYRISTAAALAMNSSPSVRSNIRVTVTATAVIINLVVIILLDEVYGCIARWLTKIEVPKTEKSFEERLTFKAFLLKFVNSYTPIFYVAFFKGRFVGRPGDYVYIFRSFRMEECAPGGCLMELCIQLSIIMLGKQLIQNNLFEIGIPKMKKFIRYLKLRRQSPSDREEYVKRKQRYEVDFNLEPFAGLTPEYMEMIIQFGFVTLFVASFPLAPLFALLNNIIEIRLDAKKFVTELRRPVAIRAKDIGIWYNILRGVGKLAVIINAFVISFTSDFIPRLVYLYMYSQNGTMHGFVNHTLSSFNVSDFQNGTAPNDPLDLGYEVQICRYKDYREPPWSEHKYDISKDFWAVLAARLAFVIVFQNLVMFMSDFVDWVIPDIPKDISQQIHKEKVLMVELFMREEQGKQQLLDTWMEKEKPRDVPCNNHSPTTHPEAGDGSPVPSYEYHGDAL
# KLF5 inhibitor – kruppel-like factor 5 inhibition | DLD-1 KLF5 promoter-luciferase reporter, luminescence | inhibition, % at 5 µM | hit rate 0.23% among 290,000 | AID 1700;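 active = inhibition above a per-plate limit of that plate's mean compound inhibition plus 3 SD, cut at about 60% in these data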;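 also: higher means less KLF5 promoter-driven luciferase light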
# TMEM16A act – activators or potentiators of mouse TMEM16A chloride channel | Q8BHY3 | HEK293 TMEM16A/YFP-H148Q/I152L, iodide quench fluorescence; hits give low values | B-score at 10 µM | hit rate 0.3% among 340,000 | AID 623877;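 active = fluorescence-ratio B-score plate-corrected deviation score at least 3 library SD below zero, with starting fluorescence score within 5 deviations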;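 also: channel opened by trigger with iodide after compound preincubation; score built on the fluorescence ratio of max minus min over baseline; more negative score means more quench and so TMEM16A activation or potentiation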
# aSyn UTR inh – MLPCN primary screen, SNCA 5' untranslated region; alpha-synuclein 5'UTR reporter, inhibitor activity; inhibition, % (tested at 7.5 µM); hit rate 0.82% among 300,000; AID 1813; in the data active = inhibition above about 60%;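 also: H4 neuroglioblastoma cells stably carrying SNCA 5'UTR luciferase fusion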
# 697 NFkB inh – inhibitors of the PMA/ionomycin-induced NF-kB reporter in 697 B cells; 697 B-cell NF-kB luciferase reporter, 16 h; inhibition, % at 4 µM; hit rate 0.33% among 330,000; in the data active = inhibition above about 35%
# Jurkat NFkB inh – lowers PMA/ionomycin-induced NF-kB signal in Jurkat cells; PMA/ionomycin-induced NF-kB luciferase reporter, luminescence; inhibition, % at 4 µM; hit rate 0.53% among 330,000; AID 435003; in the data active = inhibition above about 50%
# Jurkat NFkB conf – lowers PMA/ionomycin-induced NF-kB signal in Jurkat cells. Jurkat NF-kB luciferase, 16 h. hit rate 27% among 2,700. inhibition, % at 4 µM. shares compounds with Jurkat NFkB inh;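 active = inhibition reaching about 45% at 4 µM in either replicate, limit read from the data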
# A number is an active result; 0 = inactive; - = no result given.
SMILES,TMEM16A inh,KLF5 inhibitor,TMEM16A act,aSyn UTR inh,697 NFkB inh,Jurkat NFkB inh,Jurkat NFkB conf
Cc1nc(Nc2nc3c(c(=O)[nH]2)CCC3)nc2ccccc12,0,-,0,125.6,0,84.5,57.1
Fc1ccccc1/C=N/NC(=S)Nc1ccc(Cl)cc1Cl,0,0,0,0,0,53,0
COc1ccc(-c2oc(=O)c3cc(OC)c(OC)cc3c2-c2ccc3c(c2)OCO3)cc1,-,-,0,-,0,0,-
COc1cc(C(=O)N2CCN(c3ccc(C)cc3C)CC2)cc(OC)c1OC,0,0,0,0,0,63,0
CCOc1ccccc1N1CC(O)=C(c2nc3ccccc3s2)C1=N,0,0,0,0,0,59,0
Cc1ccc(Cl)cc1NC(=O)C(=O)N/N=C/c1ccc2c(c1)OCO2,0,0,0,-,0,0,-
COc1ccc(COC(=O)c2cc([N+](=O)[O-])ccc2N2CCOCC2)cc1F,0,-,0,68,0,93,65
O=[N+]([O-])c1cccnc1N1CCOCC1,0,0,0,0,0,0,-
CCS(=O)(=O)N1N=C(c2cccc(NS(C)(=O)=O)c2)CC1c1ccccc1 (configuration not stated),0,0,0,0,0,0,-
CCOC(=O)C1CCN(S(=O)(=O)c2ccc3c(c2)NC(=O)CS3)CC1,0,0,0,0,0,0,-
Cc1[nH]c2ccc(C(=O)N3CCN(c4ccccc4Cl)CC3)cc2c1C,0,0,0,0,0,0,-
O=C(COC(=O)c1ccc(NS(=O)(=O)c2cccs2)cc1)NCc1ccco1,0,0,0,0,0,0,-
CC(NC(=O)c1ccco1)C(=O)N1CCN(S(=O)(=O)c2ccccc2C#N)CC1 (configuration not stated),-,-,0,-,0,0,-
CCCCn1c(N)c(N(CCOC)C(=O)CN(C)S(=O)(=O)c2ccc(C)cc2)c(=O)[nH]c1=O,0,-,0,0,0,0,-
COc1ccc(COc2cc(-c3cccc(OC)c3)nc3ccc(N)cc23)cc1,0,0,0,0,0,52,0
Cc1ccc(C)c(OCCC(=O)NCCc2ccc(S(N)(=O)=O)cc2)c1,0,0,0,0,0,0,-
Cc1ccc(-n2c(C)cc(C(=O)COC(=O)C3=NNC(=O)CC3)c2C)cc1,0,0,0,0,0,0,-
CN(Cc1ccccc1F)C(=O)c1sccc1-c1ccccc1,0,0,0,0,0,0,-
C/C(=N\Nc1cc(C)nc(-c2ccccc2O)n1)c1ccccc1,0,0,0,0,0,0,-
c1ccc(CN2CCC(Nc3ncnc4sccc34)CC2)cc1,0,0,0,0,0,57.6,0
CC(=O)Nc1ccc(C(=O)Nc2ccc3c(c2)OCCO3)cc1,0,0,-,0,0,0,-
Fc1ccc(NC(=S)NN=Cc2ccccc2Cl)cc1,-,-,0,-,-,-,-
CCOc1ccc(NC(=O)/C=C/c2ccccc2)c([N+](=O)[O-])c1,0,0,0,0,0,0,-
CCOC(=O)c1cc(CC)sc1NC(=O)c1cc([N+](=O)[O-])ccc1N1CCOCC1,0,0,0,0,0,59,0
CC(C)CN1CC(C)C(=O)NC1=S (configuration not stated),-,-,0,-,-,-,-
SMILES,TMEM16A inh,KLF5 inhibitor,TMEM16A act,aSyn UTR inh,697 NFkB inh,Jurkat NFkB inh,Jurkat NFkB conf
O=C(Nc1nc2ccccc2[nH]1)c1ccc(F)cc1,0,0,0,0,0,0,0
Cc1c(C(=O)C(=O)N2c3ccc(F)cc3CCC2C)c2ccccc2n1C (configuration not stated),0,0,0,62,0,65,0
COc1ccc2sc(-c3ccc(N(C)C)cc3)c(C#Cc3cncn3C)c2c1,-,-,0,-,0,0,-
O=C(N/N=C/c1cccc([N+](=O)[O-])c1)C(=O)N1CCCCCC1,0,0,0,0,0,0,-
Cc1cccc(NC(=O)c2ccc(S(=O)(=O)N3CC(C)OC(C)C3)cc2)n1 (configuration not stated),0,-,0,0,0,0,-
N#Cc1c(N2CCCC(O)C2)nc(N)c2c(N)nc3c(c12)CC(=O)N3C12CC3CC(CC(C3)C1)C2 (configuration not stated),0,0,0,0,0,85,0
O=C(NCC(c1ccco1)N1CCc2ccccc21)C(=O)Nc1ccc(F)cc1F (configuration not stated),0,-,0,0,0,60.4,0
CCOC(=O)C(Cc1ccc(O)c([N+](=O)[O-])c1)N1C(=O)c2ccccc2C1=O (configuration not stated),-,-,0,-,-,-,-
O=C(c1ccncc1)N(Cc1ccco1)Cc1cc2ccccc2[nH]c1=O,0,0,0,0,0,0,-
CN(c1cccc2cccnc12)S(=O)(=O)c1ccccc1,0,0,0,0,0,0,-
O=C(Nc1ccccc1)c1cc2ccccc2o1,0,0,0,0,0,0,-
Cc1onc(-c2ccccc2)c1C(=O)N1CCN(c2ncccc2C(F)(F)F)CC1,0,0,0,0,0,0,-
CCCCCCCOc1ccc(OC(=O)c2cccnc2)cc1,0,0,0,0,0,85,53
CN(Cc1ccon1)C(=O)C1CCC(=O)N(CCc2ccc(Cl)cc2)C1 (configuration not stated),-,0,0,0,0,0,-
NC(=O)CC(NC(=O)Cc1ccc(Br)cc1)c1ccc(NCC2CC2)c([N+](=O)[O-])c1 (configuration not stated),0,-,0,0,0,51,0
Cc1ccc(C)c(S(=O)(=O)N2CCN(C(=O)Cc3ccc(S(=O)(=O)N4CCOCC4)s3)CC2)c1,0,-,0,0,0,0,-
Cc1ccc(/C=N/Nc2cc(C)nc(N3CCOCC3)n2)cc1,0,0,0,0,0,0,-
CC(=O)Nc1ccc(S(=O)(=O)N2CCSc3ccccc32)cc1,-,-,0,-,0,56,49
Cc1nc(N)sc1-c1csc(N(C)c2ccc(O)cc2)n1,0,0,0,0,0,0,-
O=C(NCCC1CCCCN1S(=O)(=O)c1cccs1)C(=O)Nc1ccc(F)cc1 (configuration not stated),0,-,0,0,0,0,-
CCCCc1ccc(NC(=O)c2ccc(N(C)S(C)(=O)=O)cc2)cc1,0,0,0,0,0,50,54
Cc1cc(C(C)(C)C)cc(C)c1C[n+]1ccc2ccccc2c1,0,0,0,0,0,77,51
CCCC(=O)N1CCC(Cc2ccccc2)CC1,0,0,0,0,0,0,-
CCCCCc1ccc(-c2ccc(OC)cc2)nc1,0,0,0,0,0,0,-
CC(Oc1ccc(Br)cc1)C(=O)NC1CCN(Cc2ccccc2)CC1 (configuration not stated),0,-,0,0,0,0,-
SMILES,TMEM16A inh,KLF5 inhibitor,TMEM16A act,aSyn UTR inh,697 NFkB inh,Jurkat NFkB inh,Jurkat NFkB conf
CCN(c1ccccc1)S(=O)(=O)c1ccc(Oc2ccccc2C(C)=O)nc1,-,-,0,-,0,0,-
COc1ccc(C(=O)NNC(=S)Nc2ccccc2)cc1,0,0,0,0,0,0,0
Cc1nc2ccc(NC(=O)c3ccc(Cl)s3)cc2s1,0,0,0,0,0,0,0
COc1ccccc1N1CCN(C(=O)c2ccc3[nH]c(C)c(C)c3c2)CC1,0,0,0,72,0,54,0
COc1ccc(/C=C/C(=O)c2cc(F)ccc2OC(=O)c2ccccc2)cc1OC,0,0,0,67.1,0,58.4,61.0
O=C(Nc1nc2ccc(S(=O)(=O)N3CCCC3)cc2s1)C1CCCCC1,0,0,0,72,0,62,58

# Source: PubChem
